The values below come from PubChem BioAssay AID1347418 (Sanford-Burnham Center for Chemical Genomics, 2020).

The whole screen tested about 1,300 compounds, of which about 750 (58%) were called active. This is one part of the list. Values without a mark were called inactive.

The target of the experiment is Sulfhydryl oxidase 1 (Homo sapiens) (UniProt O00391). In words: inhibition of human sulfhydryl oxidase QSOX1 – biochemical, ROS-Glo H2O2 luminescence, HTS, primary screen (AID 1347418). The following applies: recombinant QSOX1, ROS-Glo H2O2 luminescence; at 12.5 µM; active compounds read high; active = any value above zero.
Sequence of Sulfhydryl oxidase 1 (Homo sapiens) (O00391 whole entry, looked up): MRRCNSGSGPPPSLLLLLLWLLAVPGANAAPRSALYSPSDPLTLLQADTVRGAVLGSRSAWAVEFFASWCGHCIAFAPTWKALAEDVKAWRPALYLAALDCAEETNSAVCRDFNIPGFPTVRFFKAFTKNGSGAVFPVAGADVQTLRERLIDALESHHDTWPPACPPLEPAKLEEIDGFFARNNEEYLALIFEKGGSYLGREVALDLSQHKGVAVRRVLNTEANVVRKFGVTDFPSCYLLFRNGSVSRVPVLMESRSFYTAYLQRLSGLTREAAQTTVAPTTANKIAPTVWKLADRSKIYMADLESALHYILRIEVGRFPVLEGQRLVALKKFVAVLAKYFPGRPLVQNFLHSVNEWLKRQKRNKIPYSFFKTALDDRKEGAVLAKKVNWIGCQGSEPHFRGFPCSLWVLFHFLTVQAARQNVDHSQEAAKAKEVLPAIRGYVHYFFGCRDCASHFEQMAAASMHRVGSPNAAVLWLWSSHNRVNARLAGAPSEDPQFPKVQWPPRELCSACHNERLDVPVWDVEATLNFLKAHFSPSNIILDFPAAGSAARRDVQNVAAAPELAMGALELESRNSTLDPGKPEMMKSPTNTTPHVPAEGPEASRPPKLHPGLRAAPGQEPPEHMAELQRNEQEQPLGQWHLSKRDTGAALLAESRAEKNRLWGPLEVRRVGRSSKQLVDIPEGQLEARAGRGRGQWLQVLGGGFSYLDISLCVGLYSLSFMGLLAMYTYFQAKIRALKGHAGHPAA
As to `C#CC(N)CCC(=O)O` (configuration not stated), the inhibition (in general, the change of the read-out against control, counted positive when it falls) was 5.9% (active).

On to `CC1=C(/C=C/C(C)=C/C=C/C(C)=C/C(=O)Nc2ccc(O)cc2)C(C)(C)CCC1`, for which the inhibition was 1.8% (active). The value for `CC12CC3CC(C)(C1)CC(N)(C3)C2` was 3.5% (active); that for `CCN(CC)CCNC(=O)c1cc(Cl)c(N)cc1OC` was -4.7%. Regarding `O=c1[nH]c(=O)n([C@H]2C[C@H](O)[C@@H](CO)O2)cc1/C=C/Br`, the inhibition was -4%.

As for `C[C@H]1c2cccc(O)c2C(O)=C2C(=O)[C@]3(O)C(O)=C(C(N)=O)C(=O)[C@@H](N(C)C)[C@@H]3[C@@H](O)[C@@H]21`, the inhibition is -1.5%. `Nc1nnc(-c2cccc(Cl)c2Cl)c(N)n1`: the inhibition is -3.6%.

For the compound `CN1C2CCCC1CC(NC(=O)c1nn(C)c3ccccc13)C2` (configuration not stated), the inhibition was 3% (active). For `COC1=C(OC)C(=O)c2ccccc2C1=O`, the inhibition was 6.2% (active). On to `COc1ccccc1OCC(O)CN1CCN(CC(=O)Nc2c(C)cccc2C)CC1` (configuration not stated), for which the inhibition is 3.9% (active). Take `CCC(C)N(C)C(=O)c1cc2ccccc2c(-c2ccccc2Cl)n1` (configuration not stated): the inhibition was -1.2%. The value for `COc1ccccc1OCCNCC(O)COc1cccc2[nH]c3ccccc3c12` (configuration not stated) was 1.9% (active).

For `CN(C)CC[C@@H](c1ccc(Br)cc1)c1ccccn1`, the inhibition was 7.7% (active). To `CC[C@@H](C)[C@H]1O[C@]2(CC[C@@H]1C)C[C@@H]1C[C@@H](C/C=C(\C)[C@@H](O[C@H]3C[C@H](OC)[C@@H](O[C@H]4C[C@H](OC)[C@@H](O)[C@H](C)O4)[C@H](C)O3)[C@@H](C)/C=C/C=C3\CO[C@@H]4[C@H](O)C(C)=C[C@@H](C(=O)O1)[C@]34O)O2` belongs 1.1% (active); to `NCCSSCCN`, 10.5% (active); to `CC1=C(/C=C/C(C)=C/C=C/C(C)=C\C(=O)O)C(C)(C)CCC1`, -3%. Take `CC(N)(C(=O)O)c1ccc(C(=O)O)cc1` (configuration not stated): the inhibition is -3.7%. To `O=c1ccc2c(OCCCCc3ccccc3)c3ccoc3cc2o1` belongs 2.3% (active); to `Nc1nc(N)c2nc(-c3ccccc3)c(N)nc2n1`, -0.8%.

Consider `CC(C)NC[C@H](O)c1ccc(O)c(O)c1`, for which the inhibition was 1.4% (active).

Regarding `Nc1nc(Cl)nc2c1ncn2[C@@H]1O[C@H](CO)[C@H](O)C1O` (some centres not stated), the inhibition was -0.3%.

Turning to `COc1ccccc1N1CCN(CCCNc2c(C)c(=O)n(C)c(=O)n2C)CC1`, the inhibition was 7.4% (active). The value for `C[C@@H](NCCc1ccc(O)cc1)[C@@H](O)c1ccc(O)cc1` was 3.9% (active).

For the compound `CCCCS(=N)(=O)CC[C@H](N)C(=O)O` (some centres not stated), the inhibition is 2.8% (active).

Take `C[C@]12CC[C@@H]3c4ccc(O)cc4C[C@@H](CCCCCCCCCS(=O)CCCC(F)(F)C(F)(F)F)[C@H]3[C@@H]1CC[C@@H]2O` (some centres not stated): the inhibition was -4.8%. Consider `S=C(Nc1ccccc1)Nc1nccs1`, for which the inhibition is -0.6%. The value for `NO` was -19.9%. For the compound `CC(COc1ccccc1)N(CCCl)Cc1ccccc1` (configuration not stated), the inhibition was 9.5% (active). As to `Cn1cnc2c(NCc3ccccc3)nc(NCCO)nc21`, the inhibition was 1.3% (active). Turning to `CCCc1c(OCCCOc2ccc(OCC(=O)O)cc2)ccc(C(C)=O)c1O`, the inhibition is 4.1% (active).

As for `Oc1ccc(O)cc1`, the inhibition is 11.1% (active). With `NC(N)=N/N=C/c1c(Cl)cccc1Cl`, the inhibition was -2.6%. The value for `OC[C@H]1O[C@@H](n2cnc3c(NC4CCCCC4)ncnc32)[C@H](O)[C@@H]1O` was 4.8% (active); that for `O=c1cc(-c2ccc(O)cc2)oc2cc(O)cc(O)c12` was 15.3% (active); that for `COc1ccc(C2CNC(=O)C2)cc1OC1CCCC1` (configuration not stated) was -7.5%.

In the case of `COc1ccccc1N1CCN(CCCNc2cc(=O)n(C)c(=O)n2C)CC1`, the inhibition was 10.9% (active). On to `Clc1ccc(C(c2ccccc2Cl)C(Cl)Cl)cc1` (configuration not stated), for which the inhibition is 22.6% (active). Turning to `CCN(CC)C(=S)SSC(=S)N(CC)CC`, the inhibition was 14.5% (active).

For `Nc1nc2ccc(Cl)cc2c2nc(-c3ccco3)nn12`, the inhibition is -0.2%. For `CC(/C=C/c1cccc(Oc2ccc(F)cc2)c1)N(O)C(N)=O` (configuration not stated), the inhibition is 2.4% (active). To `Cc1ccc(N(CC2=NCCN2)c2cccc(O)c2)cc1` belongs 34.7% (active); to `CC(C(=O)O)c1cccc(C(=O)c2ccccc2)c1` (configuration not stated), -2.4%.

Regarding `N=C(N)N1CCc2ccccc2C1`, the inhibition was -3.7%. `CN(C)CCC=C1c2ccccc2CCc2ccccc21`: the inhibition is -4.4%. The value for `CCNC(=O)N1CCN(CCCC(c2ccc(F)cc2)c2ccc(F)cc2)CC1` was -0.9%; that for `O=[N+]([O-])c1ccc(-c2nc(-c3ccc(F)cc3)c(-c3ccncc3)[nH]2)cc1` was 6.9% (active); that for `CCn1c(=O)[nH]c2cc(Cl)c(Cl)cc21` was -5.4%.

As to `N[C@@H](Cc1c[nH]c2ccccc12)C(=O)O`, the inhibition is -0.2%. To `NC(CO)C(=O)NNCc1ccc(O)c(O)c1O` (configuration not stated) belongs 25.6% (active); to `CNCCCN1c2ccccc2CCc2ccccc21`, 5.2% (active). On to `C=C[C@@]1(C)CC(=O)[C@]2(O)[C@@]3(C)[C@H](O)CCC(C)(C)[C@@H]3[C@H](O)[C@H](OC(C)=O)[C@@]2(C)O1`, for which the inhibition is 19.3% (active). The value for `Brc1ccc([C@H]2CN3CCSC3=N2)cc1` was 6.2% (active); that for `CCCC(=O)NCCc1c2n(c3ccc(OC)cc13)CCCc1ccccc1-2` was 15% (active). Turning to `CN(C)CCC(c1ccccc1)c1ccccn1` (configuration not stated), the inhibition is 1.1% (active). To `CCN(Cc1ccncc1)C(=O)C(CO)c1ccccc1` (configuration not stated) belongs -4.5%. As to `CN(C)CCOC(C)(c1ccccc1)c1ccccn1` (configuration not stated), the inhibition was -2.5%. The value for `O=C1Nc2ccc(I)cc2/C1=C/c1cc(Br)c(O)c(Br)c1` was 1.3% (active); that for `CN1C2CC(OC(=O)[C@H](CO)c3ccccc3)CC1C1OC12` (some centres not stated) was -3.1%; that for `CC(=O)NNC(=O)N1Cc2ccccc2Oc2ccc(Cl)cc21` was 2.6% (active). The value for `O=c1ccc2ccc(O)c(O)c2o1` was 31.6% (active); that for `Nc1nc(O)c2nc(Br)n(C3OC4COP(=O)(O)O[C@@H]4C3O)c2n1` (some centres not stated) was -4.7%; that for `O=C(O)c1cc(=O)c2ccccc2[nH]1` was 5.6% (active). The value for `COc1cc(C(O)CO)ccc1O` (configuration not stated) was 4.8% (active); that for `Cc1cccc(C2CN(C)CCc3c2cc(O)c(O)c3Cl)c1` (configuration not stated) was 25% (active).

For `CC(C)NCC(O)COc1ccc(CC(N)=O)cc1` (configuration not stated), the inhibition is -2%. With `CN(C(=O)CCCOc1ccc2[nH]c(=O)ccc2c1)C1CCCCC1`, the inhibition was -1.6%. The value for `CCCn1c(=O)c2[nH]c(-c3ccc(OCC(=O)NCCN)cc3)nc2n(CCC)c1=O` was 0.5% (active).
